Columns and labels:
Assay in all cases: PBM binding z-score (relative to random genomic background probes); higher = stronger binding; sequences stand for … in GC…GCGATTGACAGCGTAGAATGAAGG
[1] = system: FXR:RXRa (NR concentration 270 nM, RXRa partner concentration 90 nM)
In short: (§1)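 The probes on custom Agilent 4×180K protein-binding microarrays were double-stranded, with 34-nt variable regions bearing direct-repeat seeds, single-nucleotide variants, half-site ablations and random human genomic background sequences. Incubation lasted 1 h with ligand-free nuclear receptor dimers in PBS pH 7.4, 2% milk, 0.02% Triton X-100, 1 mM DTT, 0.2 mg/mL BSA and 0.4 mg/ml salmon testes DNA. Antibodies against each partner (one per run) detected bound dimers, and fluorescence scans were regression-normalized. Binding z-scores take the random background probes as reference.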

[2] = system: LXRa:RXRa (NR concentration 270 nM, RXRa partner concentration 90 nM)
In short: as §1

[3] = system: LXRa homodimer (NR concentration 270 nM)
In short: as §1

[4] = system: LXRb:RXRa (NR concentration 270 nM, RXRa partner concentration 90 nM)
In short: as §1

[5] = system: LXRb homodimer (NR concentration 270 nM)
In short: as §1

[6] = system: PPARa:RXRa (NR concentration 270 nM, RXRa partner concentration 90 nM)
In short: as §1

[7] = system: PPARg:RXRa (NR concentration 180 nM, RXRa partner concentration 90 nM)
In short: as §1

[8] = system: PPARg:RXRa 270nM:90nM, anti-RXR (NR concentration 270 nM, RXRa partner concentration 90 nM)
In short: as §1

[9] = system: PPARg:RXRa 30nM:10nM, anti-RXR (NR concentration 30 nM, RXRa partner concentration 10 nM)
In short: as §1

[10] = system: PPARg:RXRa 90nM:30nM, anti-RXR (NR concentration 90 nM, RXRa partner concentration 30 nM)
In short: as §1

[11] = system: PPARg:RXRa DBDmut IVT, anti-RXR (DBD mutation: RXRa K156A/R161A, NR concentration 270 nM, RXRa partner concentration 90 nM)
In short: as §1

[12] = system: PPARg:RXRa IVT, anti-PPARg (NR concentration 270 nM, RXRa partner concentration 90 nM)
In short: as §1

[13] = system: PPARg DBDmut:RXRa IVT, anti-PPARg (DBD mutation: PPARg1 K132A/R137A, NR concentration 270 nM, RXRa partner concentration 90 nM)
In short: as §1

[14] = system: PPARg DBDmut IVT, anti-PPARg (DBD mutation: PPARg1 K132A/R137A, NR concentration 270 nM)
In short: as §1

[15] = system: PPARg homodimer (NR concentration 180 nM)
In short: as §1

[16] = system: PXR:RXRa (NR concentration 270 nM, RXRa partner concentration 90 nM)
In short: as §1

[17] = system: PXR homodimer (NR concentration 270 nM)
In short: as §1

[18] = system: RARa:RXR (NR concentration 270 nM, RXRa partner concentration 90 nM)
In short: as §1

[19] = system: RARa homodimer (NR concentration 270 nM)
In short: as §1

[20] = system: RARb:RXRa (NR concentration 270 nM, RXRa partner concentration 90 nM)
In short: as §1

Sequence | PBM binding z-score [1] | PBM binding z-score [2] | PBM binding z-score [3] | PBM binding z-score [4] | PBM binding z-score [5] | PBM binding z-score [6] | PBM binding z-score [7] | PBM binding z-score [8] | PBM binding z-score [9] | PBM binding z-score [10] | PBM binding z-score [11] | PBM binding z-score [12] | PBM binding z-score [13] | PBM binding z-score [14] | PBM binding z-score [15] | PBM binding z-score [16] | PBM binding z-score [17] | PBM binding z-score [18] | PBM binding z-score [19] | PBM binding z-score [20]
TATCGGAGGACACGAAAGGTCAGAGCTCGACATC | 3.35 | 4.54 | 4.27 | 3.43 | 0.855 | 3.93 | 2.18 | 2.81 | 1.03 | 2.13 | 0.425 | 2.37 | 0.89 | 0.344 | 2.86 | 4.25 | 0.981 | 4.73 | 1.49 | 4.37
CGTCAATGTTCAACTAAGGTAACGTAAAGCACGC | 0.964 | 0.0385 | 0.177 | 0.536 | 0.375 | 0.376 | 0.538 | -0.0311 | -0.0519 | 0.0418 | 0.201 | 0.781 | 0.0203 | 0.928 | 0.877 | 0.252 | 0.0149 | 1.05 | 0.784 | 0.573
TCTTGTAGATCAAAGGTTAAGAATGCCGAAGCCT | 2.11 | 2.06 | 0.248 | 1.94 | 0.134 | 4.68 | 7.84 | 7.95 | 8.02 | 8.37 | 2.34 | 3.51 | 1.47 | 0.478 | 1.27 | 1.95 | -0.149 | 2.85 | 0.414 | 1.87
ATCTCTAGGGAACAAGTTCAGTGAAAGAGAGGAC | 0.199 | 0.374 | 0.318 | 0.32 | 0.577 | 0.667 | 0.723 | 1.08 | 0.126 | 0.728 | 0.484 | 0.703 | 0.478 | 0.258 | 0.773 | 1.36 | 1.25 | 0.667 | 0.314 | 1.3
CCCGACAGGTGAAAGGTAACTCAGTCTGGTACGC | 0.639 | 0.898 | -0.133 | 0.876 | -0.143 | 3.39 | 5.1 | 5.75 | 3.73 | 5.61 | 1.64 | 2.67 | -0.316 | -0.825 | 0.815 | 0.798 | 0.0265 | 1.73 | 0.375 | 1.09
CCGACTGGGGCAAAGGTGACCATACTCAGTACGA | 0.275 | 0.171 | -0.478 | 0.634 | -1.65 | 4.77 | 10.3 | 8.5 | 8.35 | 9.3 | 5.54 | 5.24 | 0.207 | -0.959 | 1.34 | 0.701 | -0.655 | 1.65 | -0.317 | 1.62
CCGACTGGGGCACGGTTACCATAACGCACAGCCA | -0.15 | -0.079 | -0.346 | -0.211 | -0.878 | 0.346 | 1.8 | 0.982 | -0.228 | 0.391 | 3.83 | 4.42 | -0.407 | -0.566 | 0.044 | -0.353 | -0.44 | -0.139 | -0.261 | 1.06
GCTAACGGGTCAAAGGTTATAGCATGAATAGAAT | 7.39 | 5.26 | 0.513 | 5.21 | 0.0725 | 6.84 | 10.4 | 8.58 | 9.26 | 9.13 | 3.51 | 5.64 | 0.399 | 0.838 | 1.81 | 5.59 | 0.2 | 7.51 | 0.254 | 4.19
ACTATTAGTTGTCTTAGGGCAACCGATACGACGC | 0.119 | 0.0228 | 0.27 | 0.0317 | 0.936 | -0.245 | 0.651 | 0.232 | 0.276 | 0.044 | 0.0563 | 0.447 | 1.35 | 1.18 | 0.545 | -0.171 | 0.0491 | -0.0308 | 0.604 | 0.618
AGAATGCGGTTACCAAAGATCAGGGAAACGCTTG | -0.546 | 1.96 | -0.607 | -0.204 | -0.992 | 0.0564 | 0.562 | 0.104 | -0.151 | -0.17 | -0.0849 | -0.0394 | -0.888 | -0.42 | -0.659 | -0.382 | -0.939 | -0.221 | -0.366 | 0.18
CCTCGTAGGACAGAAGGTCAGAGCTGTCCGCTTT | 1.05 | 1.85 | 0.197 | 1.35 | -0.387 | 2.11 | -0.00358 | 1.14 | -0.551 | 0.426 | 0.395 | 0.358 | -0.69 | -1.03 | 1.25 | 1.47 | -0.0848 | 2.1 | -0.0313 | 3.02
TCATATAGGTAACTGCTAGGTGAAAGTCCGATCT | 1.07 | 1.19 | 0.0877 | 0.852 | -0.244 | 1.75 | 1.11 | 2.52 | 3.76 | 3.29 | 4.55 | 3.78 | 1.12 | 0.94 | 1.15 | 0.43 | 0.184 | 0.789 | 0.623 | 0.705
CGTCAAAGTTCAACTAAGGTAAAGTAAAGCACGC | 6.88 | 6.38 | 3.13 | 4.16 | 2.1 | 5.3 | 4.8 | 5.57 | 2.59 | 4.36 | 0.496 | 2.11 | 0.89 | 1.16 | 3.47 | 5.32 | 2.92 | 4.16 | 2.06 | 5.39
GATACAGGGTCAAGTCCAGAGTACGCGTATTGAT | 7.3 | 4.84 | 0.0543 | 4.3 | 0.511 | 5.77 | 5.91 | 5.85 | 2.51 | 4.33 | 3.07 | 4.1 | 1.84 | 0.844 | 4.21 | 4.36 | 0.54 | 5.16 | 1.38 | 4.64
